Measured values reported in the supplement of paper PMC11732987, “Enantioselective OTUD7B fragment discovery through chemoproteomics screening and high-throughput optimisation” (Communications Chemistry, 2025).

Key:
Test in all cases: log2 ratio of Biotin-Ahx-Ub-VS probe labelling (fragment/DMSO); higher = less target engagement (more negative = stronger competition), active = hit call of the paper (q ≤ 0.05, log2 ratio ≤ -1)
Settings in all cases: compound concentration: 200 uM; treatment time: 3 h
[1] = target: USP34 (UniProt Q70CQ2)
USP34, sequence (Q70CQ2 whole entry, the tested form may be a part): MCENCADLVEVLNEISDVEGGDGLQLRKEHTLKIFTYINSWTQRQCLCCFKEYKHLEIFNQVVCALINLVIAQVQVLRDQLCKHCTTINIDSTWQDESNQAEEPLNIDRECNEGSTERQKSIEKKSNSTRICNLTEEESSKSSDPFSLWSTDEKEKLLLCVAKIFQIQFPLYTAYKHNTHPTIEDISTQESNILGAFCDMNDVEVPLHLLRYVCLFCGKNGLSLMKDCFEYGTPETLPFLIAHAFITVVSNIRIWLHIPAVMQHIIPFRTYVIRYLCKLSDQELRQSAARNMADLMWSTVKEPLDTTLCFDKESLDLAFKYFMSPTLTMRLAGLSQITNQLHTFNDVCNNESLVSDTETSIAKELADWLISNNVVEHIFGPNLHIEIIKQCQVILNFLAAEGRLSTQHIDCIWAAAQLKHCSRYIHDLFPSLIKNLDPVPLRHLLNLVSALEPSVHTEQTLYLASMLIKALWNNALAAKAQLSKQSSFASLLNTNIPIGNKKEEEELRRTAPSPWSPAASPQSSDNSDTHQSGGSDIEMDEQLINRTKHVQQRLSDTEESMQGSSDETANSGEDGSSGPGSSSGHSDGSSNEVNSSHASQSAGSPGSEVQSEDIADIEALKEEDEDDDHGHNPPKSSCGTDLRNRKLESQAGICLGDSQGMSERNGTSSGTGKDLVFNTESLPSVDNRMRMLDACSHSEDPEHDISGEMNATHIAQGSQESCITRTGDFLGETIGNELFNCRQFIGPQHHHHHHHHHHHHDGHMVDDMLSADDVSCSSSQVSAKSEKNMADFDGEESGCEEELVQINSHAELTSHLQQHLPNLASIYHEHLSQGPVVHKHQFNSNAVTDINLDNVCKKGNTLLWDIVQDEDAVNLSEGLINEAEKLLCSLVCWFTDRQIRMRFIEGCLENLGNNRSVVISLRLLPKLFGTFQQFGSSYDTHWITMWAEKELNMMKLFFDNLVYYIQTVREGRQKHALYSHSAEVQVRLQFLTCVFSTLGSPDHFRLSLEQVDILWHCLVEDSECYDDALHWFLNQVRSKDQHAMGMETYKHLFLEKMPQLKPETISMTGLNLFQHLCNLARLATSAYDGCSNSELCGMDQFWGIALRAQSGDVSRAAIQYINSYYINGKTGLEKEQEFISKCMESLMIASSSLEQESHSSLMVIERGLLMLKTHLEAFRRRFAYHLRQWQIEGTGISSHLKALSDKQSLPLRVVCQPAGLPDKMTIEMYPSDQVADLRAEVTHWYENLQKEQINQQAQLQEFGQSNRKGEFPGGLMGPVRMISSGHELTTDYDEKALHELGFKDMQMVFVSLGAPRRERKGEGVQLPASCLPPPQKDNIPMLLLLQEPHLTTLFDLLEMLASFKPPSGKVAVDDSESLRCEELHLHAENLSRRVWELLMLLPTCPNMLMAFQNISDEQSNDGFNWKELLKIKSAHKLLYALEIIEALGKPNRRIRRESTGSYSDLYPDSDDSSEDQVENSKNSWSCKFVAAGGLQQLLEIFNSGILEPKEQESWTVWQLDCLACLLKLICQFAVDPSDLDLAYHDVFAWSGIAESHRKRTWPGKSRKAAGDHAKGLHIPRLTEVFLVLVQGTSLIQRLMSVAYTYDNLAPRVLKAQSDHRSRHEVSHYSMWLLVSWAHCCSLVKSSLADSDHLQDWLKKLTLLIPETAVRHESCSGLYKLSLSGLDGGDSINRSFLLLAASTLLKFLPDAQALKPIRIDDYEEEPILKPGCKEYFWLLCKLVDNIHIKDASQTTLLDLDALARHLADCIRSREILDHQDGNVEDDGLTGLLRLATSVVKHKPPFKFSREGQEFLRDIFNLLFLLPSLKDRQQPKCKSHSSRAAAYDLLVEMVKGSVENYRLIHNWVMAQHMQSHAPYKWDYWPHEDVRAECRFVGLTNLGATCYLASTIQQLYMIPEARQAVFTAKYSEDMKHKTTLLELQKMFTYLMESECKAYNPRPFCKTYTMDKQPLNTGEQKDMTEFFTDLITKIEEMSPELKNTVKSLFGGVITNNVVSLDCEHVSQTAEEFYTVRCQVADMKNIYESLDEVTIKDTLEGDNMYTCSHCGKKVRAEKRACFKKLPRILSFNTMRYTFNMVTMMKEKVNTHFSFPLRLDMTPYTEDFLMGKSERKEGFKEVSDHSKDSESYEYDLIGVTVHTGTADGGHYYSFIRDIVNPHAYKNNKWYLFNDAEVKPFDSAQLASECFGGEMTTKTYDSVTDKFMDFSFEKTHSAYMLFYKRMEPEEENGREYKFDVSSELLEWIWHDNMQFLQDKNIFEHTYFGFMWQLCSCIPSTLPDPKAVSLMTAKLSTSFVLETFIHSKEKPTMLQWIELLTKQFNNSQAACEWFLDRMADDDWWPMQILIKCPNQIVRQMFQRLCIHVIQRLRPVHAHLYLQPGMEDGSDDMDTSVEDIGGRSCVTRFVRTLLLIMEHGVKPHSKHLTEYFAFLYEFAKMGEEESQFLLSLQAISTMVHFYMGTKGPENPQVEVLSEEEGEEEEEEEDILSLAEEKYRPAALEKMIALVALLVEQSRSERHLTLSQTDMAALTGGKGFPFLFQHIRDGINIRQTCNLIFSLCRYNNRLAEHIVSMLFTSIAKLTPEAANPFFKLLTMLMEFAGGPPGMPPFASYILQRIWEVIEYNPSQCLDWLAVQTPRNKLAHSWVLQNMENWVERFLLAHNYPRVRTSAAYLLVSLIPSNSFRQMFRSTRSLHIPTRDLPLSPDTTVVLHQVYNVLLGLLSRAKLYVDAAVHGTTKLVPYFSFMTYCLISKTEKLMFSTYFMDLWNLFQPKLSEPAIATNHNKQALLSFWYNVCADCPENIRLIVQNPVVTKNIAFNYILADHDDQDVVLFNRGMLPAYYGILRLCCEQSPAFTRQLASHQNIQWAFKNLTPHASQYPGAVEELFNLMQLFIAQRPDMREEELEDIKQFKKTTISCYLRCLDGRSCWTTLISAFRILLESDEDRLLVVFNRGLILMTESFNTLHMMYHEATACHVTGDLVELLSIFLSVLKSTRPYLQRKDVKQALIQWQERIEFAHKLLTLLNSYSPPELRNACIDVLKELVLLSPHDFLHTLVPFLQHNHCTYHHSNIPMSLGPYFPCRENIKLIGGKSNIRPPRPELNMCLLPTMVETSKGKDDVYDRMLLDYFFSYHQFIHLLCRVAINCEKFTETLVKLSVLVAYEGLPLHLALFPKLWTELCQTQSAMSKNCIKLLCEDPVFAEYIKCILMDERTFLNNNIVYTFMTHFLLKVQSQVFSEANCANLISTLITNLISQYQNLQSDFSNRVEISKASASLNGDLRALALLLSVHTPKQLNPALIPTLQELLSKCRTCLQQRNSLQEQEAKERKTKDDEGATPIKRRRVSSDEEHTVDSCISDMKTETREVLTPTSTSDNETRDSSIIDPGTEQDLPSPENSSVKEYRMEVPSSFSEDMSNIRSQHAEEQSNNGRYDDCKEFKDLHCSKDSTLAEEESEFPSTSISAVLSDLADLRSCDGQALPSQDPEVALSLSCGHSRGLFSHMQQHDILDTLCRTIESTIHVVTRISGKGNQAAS
How it was run: (§1)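 Labelling with Biotin-Ahx-Ub-VS (0.5 µM final, 1 h) followed a 3 h triplicate treatment of HEK293T lysate (495 µg per sample, Tris/CHAPS/IGEPAL buffer with protease inhibitors) with fragment at 200 µM or vehicle. Labelled DUBs were NeutrAvidin-enriched, digested with LysC and trypsin, and run by diaPASEF LC-MS/MS. The values, average log2 fragment/vehicle ratios by unpaired t-test, come from global-median-normalised Spectronaut label-free quantities. Proteins with ≥2 unique peptides were used.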

[2] = target: T1, USP36 (UniProt Q9P275)
T1 sequence (whole entry): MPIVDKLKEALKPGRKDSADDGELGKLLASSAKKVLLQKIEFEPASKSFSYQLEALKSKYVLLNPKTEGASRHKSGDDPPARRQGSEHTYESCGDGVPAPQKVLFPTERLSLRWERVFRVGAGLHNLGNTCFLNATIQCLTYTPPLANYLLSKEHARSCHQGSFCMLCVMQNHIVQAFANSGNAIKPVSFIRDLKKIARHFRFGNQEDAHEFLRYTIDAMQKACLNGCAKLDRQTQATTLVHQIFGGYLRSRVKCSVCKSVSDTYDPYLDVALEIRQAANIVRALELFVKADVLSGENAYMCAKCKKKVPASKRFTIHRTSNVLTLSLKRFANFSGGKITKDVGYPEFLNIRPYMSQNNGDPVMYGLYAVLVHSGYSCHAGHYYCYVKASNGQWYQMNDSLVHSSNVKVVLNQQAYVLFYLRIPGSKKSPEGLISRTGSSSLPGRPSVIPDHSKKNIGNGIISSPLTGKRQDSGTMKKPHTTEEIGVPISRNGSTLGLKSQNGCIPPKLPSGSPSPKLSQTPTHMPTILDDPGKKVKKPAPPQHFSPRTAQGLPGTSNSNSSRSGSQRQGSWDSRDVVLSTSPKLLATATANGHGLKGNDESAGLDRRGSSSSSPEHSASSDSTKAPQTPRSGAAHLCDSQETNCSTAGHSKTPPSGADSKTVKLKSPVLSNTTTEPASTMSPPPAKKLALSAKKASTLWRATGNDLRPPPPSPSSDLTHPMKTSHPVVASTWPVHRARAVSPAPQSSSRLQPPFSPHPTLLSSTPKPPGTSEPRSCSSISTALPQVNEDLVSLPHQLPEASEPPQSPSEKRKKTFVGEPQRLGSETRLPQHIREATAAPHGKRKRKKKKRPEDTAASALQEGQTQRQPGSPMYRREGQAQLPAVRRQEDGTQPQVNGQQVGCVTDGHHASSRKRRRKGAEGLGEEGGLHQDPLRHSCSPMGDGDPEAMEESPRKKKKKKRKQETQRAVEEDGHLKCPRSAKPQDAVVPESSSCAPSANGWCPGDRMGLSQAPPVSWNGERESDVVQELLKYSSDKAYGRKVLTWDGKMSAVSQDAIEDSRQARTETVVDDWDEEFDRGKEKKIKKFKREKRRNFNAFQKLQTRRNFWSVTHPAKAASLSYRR
How it was run: as §1

[3] = target: T2, USP38 (UniProt Q8NB14)
T2 sequence (whole entry): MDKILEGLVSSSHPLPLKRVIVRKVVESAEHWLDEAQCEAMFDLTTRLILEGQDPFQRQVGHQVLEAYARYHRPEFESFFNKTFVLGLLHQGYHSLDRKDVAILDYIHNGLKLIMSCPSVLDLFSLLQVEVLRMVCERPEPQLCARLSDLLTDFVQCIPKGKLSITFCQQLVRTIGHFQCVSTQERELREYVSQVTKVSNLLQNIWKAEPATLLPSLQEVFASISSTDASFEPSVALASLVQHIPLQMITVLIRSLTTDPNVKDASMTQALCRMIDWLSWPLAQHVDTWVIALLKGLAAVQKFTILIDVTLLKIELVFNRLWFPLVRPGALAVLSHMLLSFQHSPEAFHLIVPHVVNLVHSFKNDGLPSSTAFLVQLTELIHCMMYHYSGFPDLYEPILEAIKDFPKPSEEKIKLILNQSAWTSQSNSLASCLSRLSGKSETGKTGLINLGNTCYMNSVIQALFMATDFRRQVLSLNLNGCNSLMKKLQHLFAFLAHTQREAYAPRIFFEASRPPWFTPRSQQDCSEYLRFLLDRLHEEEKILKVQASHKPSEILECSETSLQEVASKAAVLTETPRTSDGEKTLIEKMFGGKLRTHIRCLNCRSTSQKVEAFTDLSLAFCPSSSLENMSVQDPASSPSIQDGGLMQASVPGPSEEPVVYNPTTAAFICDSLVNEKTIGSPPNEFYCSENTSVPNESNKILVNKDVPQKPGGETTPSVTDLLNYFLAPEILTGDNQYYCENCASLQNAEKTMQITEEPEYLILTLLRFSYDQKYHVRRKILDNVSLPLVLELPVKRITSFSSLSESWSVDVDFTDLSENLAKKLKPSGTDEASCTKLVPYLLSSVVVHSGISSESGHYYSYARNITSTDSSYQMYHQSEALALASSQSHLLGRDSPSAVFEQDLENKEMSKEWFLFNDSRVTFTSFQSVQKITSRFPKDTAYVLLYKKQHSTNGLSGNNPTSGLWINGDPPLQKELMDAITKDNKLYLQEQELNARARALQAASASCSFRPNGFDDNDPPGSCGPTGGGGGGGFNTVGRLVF
How it was run: as §1

[4] = target: T3, USP39 (UniProt Q53GS9)
T3 sequence (whole entry): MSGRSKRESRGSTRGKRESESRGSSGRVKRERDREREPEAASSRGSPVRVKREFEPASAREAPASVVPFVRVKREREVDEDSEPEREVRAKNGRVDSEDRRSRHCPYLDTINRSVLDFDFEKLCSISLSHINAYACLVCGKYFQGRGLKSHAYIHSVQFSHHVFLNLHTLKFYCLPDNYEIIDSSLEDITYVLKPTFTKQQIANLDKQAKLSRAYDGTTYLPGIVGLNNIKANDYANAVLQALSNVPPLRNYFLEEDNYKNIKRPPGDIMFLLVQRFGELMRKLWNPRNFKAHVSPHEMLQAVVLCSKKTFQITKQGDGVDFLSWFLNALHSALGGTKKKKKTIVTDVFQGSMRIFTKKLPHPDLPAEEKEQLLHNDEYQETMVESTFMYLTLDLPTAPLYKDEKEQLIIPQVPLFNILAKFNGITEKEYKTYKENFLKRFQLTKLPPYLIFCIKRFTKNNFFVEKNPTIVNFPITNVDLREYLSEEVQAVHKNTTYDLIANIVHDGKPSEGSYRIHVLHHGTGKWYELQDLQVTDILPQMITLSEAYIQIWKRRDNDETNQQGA
How it was run: as §1

[5] = target: T4, USP4 (UniProt Q13107)
T4 sequence (whole entry): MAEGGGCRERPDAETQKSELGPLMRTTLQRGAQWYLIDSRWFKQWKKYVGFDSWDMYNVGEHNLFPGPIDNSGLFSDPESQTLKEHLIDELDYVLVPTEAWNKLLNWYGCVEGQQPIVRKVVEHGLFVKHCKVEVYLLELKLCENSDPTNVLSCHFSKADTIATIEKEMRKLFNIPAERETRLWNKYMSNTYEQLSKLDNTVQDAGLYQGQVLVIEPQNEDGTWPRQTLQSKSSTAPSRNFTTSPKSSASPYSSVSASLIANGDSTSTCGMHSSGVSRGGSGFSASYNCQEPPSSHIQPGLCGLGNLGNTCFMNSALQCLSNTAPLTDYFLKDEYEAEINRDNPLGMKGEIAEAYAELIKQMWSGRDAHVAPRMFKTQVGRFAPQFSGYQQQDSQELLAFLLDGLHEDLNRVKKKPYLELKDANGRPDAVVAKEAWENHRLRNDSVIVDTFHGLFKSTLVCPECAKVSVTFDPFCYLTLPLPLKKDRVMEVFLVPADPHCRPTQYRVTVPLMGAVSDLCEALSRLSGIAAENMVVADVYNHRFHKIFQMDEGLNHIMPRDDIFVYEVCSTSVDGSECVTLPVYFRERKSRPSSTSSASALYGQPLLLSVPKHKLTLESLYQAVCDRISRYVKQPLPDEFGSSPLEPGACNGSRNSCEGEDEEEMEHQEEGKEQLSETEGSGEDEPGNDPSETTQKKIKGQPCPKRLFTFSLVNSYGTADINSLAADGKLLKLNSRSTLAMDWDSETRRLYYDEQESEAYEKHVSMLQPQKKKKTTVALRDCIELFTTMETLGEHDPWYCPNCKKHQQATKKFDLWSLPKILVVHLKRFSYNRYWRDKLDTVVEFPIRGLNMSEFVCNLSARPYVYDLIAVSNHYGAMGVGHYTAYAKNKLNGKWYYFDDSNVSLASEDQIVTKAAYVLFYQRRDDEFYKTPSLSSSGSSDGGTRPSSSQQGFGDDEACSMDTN
How it was run: as §1

Measured: log2 ratio of Biotin-Ahx-Ub-VS probe labelling

Cc1ccccc1OCC(=O)N1CCN(C(=O)CCl)CC1
inactive: [1] -0.131 | [2] -0.102 | [3] -0.159 | [4] 0.114 | [5] -0.0294
